Reference: PubChem BioAssay AID651640 (Broad Institute, 2012)
Among all 350,000 compounds or so, about 6,000 (1.7%) were called active. About 5% were inconclusive and are not listed. No stated cut-off is given here; in the data, active means CPE inhibition above about 20% (passing the limit was not always enough); inconclusive means no clear call, values can overlap the other calls; tested in BHK-21 cells. The list comes from a sample in which actives are over-represented; it also holds similar structures and randomly drawn compounds.

Test: protection of cells from dengue 2 killing – plate reader, single concentration, primary screen (AID 651640);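 further: 0% = median of neutral control wells and 100% = median of positive control wells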
Settings: DENV2-infected cells, cytopathic effect rescue, at 9.99 µM, active compounds read high

Compound | CPE inhibition
C[C@H](CO)N1C[C@H](C)[C@H](CN(C)Cc2cncnc2)Oc2cc(-c3ccccc3F)ccc2S1(=O)=O | -2.27% (inactive)
CCOC(=O)N1CCN(Cc2nc3cc(NC(C)=O)ccc3n2C)CC1 | -3.68% (inactive)
Cc1ccc(S(=O)(=O)N(C)C[C@H]2OCCCC[C@@H](C)Oc3ccc(NC(=O)NC4CCCCC4)cc3C(=O)N([C@H](C)CO)C[C@@H]2C)cc1 | 0.877% (inactive)
COc1ccc(CN(C)C[C@@H]2Oc3ccc(NC(=O)Nc4cccc5ccccc45)cc3C(=O)N([C@H](C)CO)C[C@H]2C)cc1 | 1.24% (inactive)
Cc1cccc(-c2ccc([C@@H]3[C@@H](CO)N4CCCCN(S(=O)(=O)c5cccs5)C[C@H]34)cc2)c1 | 32.7% (active)
Nc1nc(SCC(=O)Nc2cc(C(F)(F)F)ccc2Cl)[nH]c(=O)c1NC(=O)c1ccco1 | -1.74% (inactive)
C[C@@H]1CN([C@@H](C)CO)C(=O)c2cc(NC(=O)Nc3ccc(C(F)(F)F)cc3)ccc2O[C@@H](C)CCCCO[C@@H]1CN(C)C(=O)Nc1cccc2ccccc12 | -5.51% (inactive)
O=C(Cc1cccnc1)N[C@H]1CC[C@H](CCn2cc(-c3ccccc3F)nn2)O[C@H]1CO | 20% (active)
COc1ccc(CCC(=O)N2CCN(S(=O)(=O)c3ccc(OC)cc3)CC2)cc1 | -8.26% (inactive)
Cc1ccc(S(=O)(=O)Nc2ccc3c(c2)C(=O)N([C@H](C)CO)C[C@H](C)[C@@H](CN(C)S(=O)(=O)c2cn(C)cn2)OCCCC[C@H](C)O3)cc1 | 39.2% (active)
COc1ccccc1-c1cnc2c(c1)C(=O)N([C@H](C)CO)C[C@@H](C)[C@@H](CN(C)CC1CCCC1)O2 | 23.1% (inactive)
O=C(OCc1ccccc1)N1CCC2CC1c1cc(N3CCN(S(=O)(=O)c4cc(Cl)cc(Cl)c4)CC3)ccc12 (configuration not stated) | -5.76% (inactive)
C[C@@H]1CN([C@@H](C)CO)C(=O)c2cc(C#Cc3ccncc3)cnc2O[C@@H]1CN(C)C(=O)CN(C)C | -5.91% (inactive)
Cc1cccc([C@@H]2[C@@H]3C(=O)N(C)C(=O)[C@@H]3[C@@H]3C(=O)Nc4ccccc4C(=O)N23)c1 | 30.1% (active)
O=C1CCC/C=C\C[C@@H](CC(=O)N(CCO)Cc2ccccc2)C(=O)NCCO1 | -1.93% (inactive)
CCN1[C@@H]2Cn3c(ccc(-c4cccc(OC)c4)c3=O)[C@H]1[C@@H](C(=O)N(C)C)[C@@H]2CO | -1.41% (inactive)
C[C@@H](NC(=O)C[C@@H]1CC[C@H]2[C@@H](COC[C@@H](O)CN2C(=O)Nc2cccc(F)c2)O1)c1ccccc1 | 4.9% (inactive)
COc1ccc2c3c(n(C)c2c1)[C@@H](CO)N(C(=O)c1ccc(F)cc1)CC31CN(C(=O)c2ccc(F)cc2)C1 | 2.03% (inactive)
CCCCN1CC(C)(C)[C@H](CC(=O)Nc2ccc(Br)cc2)C1=O | 6.43% (inactive)
C[C@@H]1CN([C@H](C)CO)S(=O)(=O)c2ccc(-c3ccncc3)cc2O[C@@H]1CN(C)C(=O)CN(C)C | -2.24% (inactive)
C[C@@H]1CN([C@@H](C)CO)C(=O)c2cc(C3=CCCC3)cnc2O[C@H]1CN(C)Cc1ccccc1F | 3.87% (inactive)
C[C@@H]1CN([C@H](C)CO)C(=O)Cc2cc(NC(=O)Nc3cccc4ccccc34)ccc2O[C@@H]1CN(C)Cc1ccc(C(F)(F)F)cc1 | 20.3% (active)
Cc1ccc(-c2ccc(CN3C(C(C)C)C(=O)N(Cc4cn(CCC5OCCCO5)nn4)CCS3(=O)=O)cc2)cc1 (configuration not stated) | 102% (active)
CO[C@@H](CN(C)C(=O)c1ccc2c(c1)OCO2)[C@@H](C)CN([C@H](C)CO)S(=O)(=O)c1ccccc1 | -3.46% (inactive)

Compound | CPE inhibition
C[C@H](CO)N1C[C@H](C)[C@H](CN(C)Cc2ccncc2)Oc2ncc(C#Cc3cccc(F)c3)cc2C1=O | 13.5% (inactive)
CCCNC(=O)C[C@H]1C[C@@H]2c3cc(NC(=O)COC)ccc3O[C@@H]2[C@@H](CO)O1 | -2.37% (inactive)
C[C@@H]1CN([C@H](C)CO)S(=O)(=O)c2ccc(C#C[C@@H](C)O)cc2O[C@H]1CN(C)C(=O)CC1CC1 | -1.93% (inactive)
C[C@@H]1CN([C@H](C)CO)C(=O)Cc2cc(NC(=O)Nc3ccc(C(F)(F)F)cc3)ccc2O[C@H]1CN(C)Cc1ccc(-c2ccccc2)cc1 | -23% (inactive)
CCCc1nc2ccccc2n1C(C)C(=O)NC(C)(C)C (configuration not stated) | 34.6% (active)
Cc1ccc([C@@H]2CC=C(C(=O)O)[C@H](c3cccc(Cl)c3)N2S(=O)(=O)c2ccc(C)cc2)cc1 | 42.3% (active)
CC(C)NC(=O)Nc1cccc2c1O[C@H](CN(C)Cc1ccccc1)[C@H](C)CN([C@H](C)CO)C2=O | 1.48% (inactive)
CCCC#Cc1ccc([C@@H]2[C@@H](C#N)N(C(=O)C3CCC3)[C@H]2CO)cc1 | -3.76% (inactive)
COc1ccc(NC(=O)Nc2ccc3c(c2)OC[C@@H](C)NC[C@@H](C)[C@H](OC)CN(C)C3=O)cc1 | -3.84% (inactive)
C[C@@H]1CN([C@@H](C)CO)C(=O)Cc2cc(NS(C)(=O)=O)ccc2O[C@H]1CN(C)C(=O)Nc1ccccc1 | 16.2% (inactive)
O=C(C[C@H]1CC[C@H]2[C@@H](COC[C@H](O)CN2C(=O)Nc2ccc(Cl)cc2)O1)NCC1CC1 | 85.5% (active)
C/C=C/c1ccccc1[C@H]1[C@@H](C#N)N(c2nc(CC)cs2)[C@@H]1CO | -4.18% (inactive)
CCS(=O)(=O)N1CC2(CN(Cc3cc(F)ccc3F)[C@@H](CO)c3c2c2ccc(OC)cc2n3C)C1 | -8.85% (inactive)
COc1ccc(NC(=O)N(C)C[C@H]2OCCCC[C@@H](C)Oc3ccc(NC(=O)NC4CCCCC4)cc3C(=O)N([C@H](C)CO)C[C@H]2C)cc1 | 9.97% (inactive)
COc1ccc(NC(=O)Nc2ccc3c(c2)CC(=O)N([C@@H](C)CO)C[C@@H](C)[C@@H](CN(C)Cc2ccc(C(F)(F)F)cc2)O3)cc1 | -24.3% (inactive)
C[C@@H]1CN([C@H](C)CO)C(=O)Cc2cc(NC(=O)C3CCCCC3)ccc2O[C@@H]1CN(C)Cc1ccc(C(F)(F)F)cc1 | 31.3% (active)
CCC(=O)N1C[C@H](C)[C@H](OC)CN(C)C(=O)c2ccc(NC(=O)Nc3ccccc3)cc2OC[C@H]1C | -7.71% (inactive)
CN(C)C(=O)c1cccc(-c2ccc3c(c2)[C@@H]2[C@@H](CCN2Cc2nccs2)[C@@H](CO)N3)c1 | -14% (inactive)
O=C(C1CCN(S(=O)(=O)c2ccc(Br)s2)CC1)N1CCN(C2CCCCC2)CC1 | 66.2% (active)
Fc1ccc(-c2csc(-c3ccc(C4SCCS4)cc3)n2)cc1F | 38.4% (active)
Cc1ccc(C)c(CN2CCC(CNC(=O)C3CCCN(c4ncnc5c4nc4n5CCCCC4)C3)CC2)c1 (configuration not stated) | 3.53% (inactive)
S=C(Nc1ccc(Cl)cc1Cl)N1CCCC1 | -8.93% (inactive)
CN(C)C(=O)[C@@H]1[C@@H](CO)[C@@H]2Cn3c(cccc3=O)[C@@H]2N1C(=O)C1CCC1 | -0.032% (inactive)
CCCc1cn(CC[C@@H]2CC[C@@H](NS(=O)(=O)c3ccccc3Cl)[C@@H](CO)O2)nn1 | -1.78% (inactive)

Compound | CPE inhibition
CCCC(=O)N1CC2(C1)CN(C(=O)COC)[C@@H](CO)c1c2c2ccc(OC)cc2n1C | 10.6% (inactive)
O=C(CSc1nc2ccccc2c(=O)n1-c1ccccc1F)N1CCOCC1 | 3.85% (inactive)
O=C(NCC1CC1)[C@@H]1[C@@H](CO)[C@@H]2Cn3c(ccc(-c4ccccc4)c3=O)[C@H]1N2Cc1nccs1 | -2.52% (inactive)
COc1ccc2c3c([nH]c2c1)[C@H](CO)N(Cc1nccs1)CC31CCN(C(=O)C2CCC2)CC1 | -3.4% (inactive)
CC(C)(C)[S@@](=O)N1Cc2cc(C(=O)N3CCCCC3)nc(-c3cccc(-c4cccc(C#N)c4)c3)c2[C@H]1CCO | -1% (inactive)
CCCC#Cc1cnc2c(c1)C(=O)N([C@H](C)CO)C[C@@H](C)[C@@H](CN(C)C(=O)Nc1ccccc1F)O2 | -4.21% (inactive)
C[C@H]1CN([C@@H](C)CO)C(=O)c2cccc(NS(=O)(=O)c3ccc(F)cc3)c2O[C@@H]1CN(C)Cc1ccncc1 | 0.612% (inactive)
O=C(NC(=S)Nc1ccc(S(=O)(=O)Nc2ncccn2)cc1)c1cccc(Br)c1 | -1.82% (inactive)
C[C@@H]1CCCCO[C@H](CN(C)Cc2ccccc2)[C@H](C)CN([C@@H](C)CO)C(=O)c2cc(NC(=O)Nc3cccc4ccccc34)ccc2O1 | -25.3% (inactive)
O=C(Nc1ccc(-c2ccccc2)cc1)[C@@H]1[C@@H](CO)[C@@H]2Cn3c(cccc3=O)[C@H]1N2Cc1ccncc1 | -0.731% (inactive)
CO[C@@H]1CN(C)C(=O)c2cc(NC(=O)c3cc(C)on3)ccc2OC[C@@H](C)N(C(C)=O)C[C@@H]1C | 5.53% (inactive)
CO[C@H]1CN(C)C(=O)c2cc(NS(C)(=O)=O)ccc2OC[C@H](C)N(C(=O)C2CCCC2)C[C@H]1C | -6.55% (inactive)
C[C@@H]1CN([C@@H](C)CO)C(=O)c2cc(NC(=O)Nc3ccc(C(F)(F)F)cc3)ccc2O[C@@H](C)CCCCO[C@H]1CN(C)C(=O)c1ccccc1 | 25.6% (active)
CCC(=O)N(C)C[C@@H]1Oc2ncc(-c3ccccc3OC)cc2C(=O)N([C@@H](C)CO)C[C@@H]1C | -0.292% (inactive)
CCS(=O)(=O)N1CC2(CN(Cc3ccccc3)[C@@H](CO)c3c2c2ccc(OC)cc2n3C)C1 | 6.33% (inactive)
CCOC(=O)C1(Cc2ccccc2C)CCCN(C(=O)CCc2c(C)noc2C)C1 (configuration not stated) | 49.6% (active)
C[C@H](CO)N1C[C@H](C)[C@H](CN(C)S(=O)(=O)c2cn(C)cn2)Oc2ccc(N(C)C)cc2C1=O | 6.45% (inactive)
COc1ccc(NC(=O)Nc2cccc3c2O[C@H](CN(C)S(=O)(=O)c2ccc(F)cc2)[C@H](C)CN([C@H](C)CO)C3=O)cc1 | -3.75% (inactive)
CCCCCCn1c(=O)n2n(c1=O)C[C@]1(OC(=O)NCc3ccc(OC)c(OC)c3)CN(S(=O)(=O)c3ccc(C)cc3)C[C@]1(O)C2 | 33.2% (active)
COCC(=O)N1CCCCN2[C@H](CO)[C@H](c3ccc(-c4ccc(OC)cc4)cc3)[C@H]2C1 | -1.33% (inactive)
CO[C@H]1CN(C)C(=O)c2cc(NS(=O)(=O)CC(F)(F)F)ccc2OC[C@@H](C)N(C(=O)c2ccc3c(c2)OCO3)C[C@@H]1C | 15.3% (inactive)
C[C@@H]1CCCCO[C@@H](CN(C)C(=O)CCCN(C)C)[C@@H](C)CN([C@H](C)CO)C(=O)c2cc(NC(=O)Nc3ccc(F)cc3)ccc2O1 | 26.3% (active)
C[C@H]1CN([C@@H](C)CO)C(=O)Cc2cc(NC(=O)Nc3cccc4ccccc34)ccc2O[C@@H]1CN(C)S(C)(=O)=O | -2.56% (inactive)
C[C@@H]1CN([C@@H](C)CO)C(=O)c2cc(NC(=O)Nc3cccc4ccccc34)ccc2O[C@@H]1CN(C)Cc1ccc(-c2ccccc2)cc1 | 6.66% (inactive)
